Measurements published in PubChem BioAssay (NCATS).
Where “and” joins values, the source holds several entries; their conditions need not be identical. Identical values can stand only once. Results filed as inconclusive are left out. A number with no mark means an inactive call. Calls of active or inactive are those of the source. Calls come from the whole dose curve; as a rule, active = well fitted curve in the direction sought with a large enough effect; inconclusive = small, poorly fitted or top-dose-only effect, or another doubt; inactive = no such curve, though single readings can be large; an effect the other way counts as inactive or inconclusive.

Assay: Primary qHTS for inhibitors of nuclear receptor binding SET domain protein 2 (NSD2) in an isogenic RCH-ACV NSD2 p.E1099K mutant (9B) (AID 1645876)
Details: RCH-ACV NSD2 E1099K (9B) viability, CellTiter-Glo, 72 h; series mostly up to 44.9 µM; activity change, negative = viability loss: at the top concentration
% is set by controls: 0 for no effect and ±100 for the full control effect; potency is the fitted concentration of half-maximal effect.
Note: nearly all actives have a fitted effect of over 70% in size.

| Compound | Potency | outcome | activity change, negative = viability loss [%] |
| --- | --- | --- | --- |
| CCOC(=O)c1cncn1C(C)c1ccccc1 (configuration not stated) | inactive | – | – |
| COc1ccc2c(C(=O)c3ccc(Cl)cc3)c(C)n(CC(=O)O)c2c1 | – | inactive | – |
| C[C@@H]1CN(C2CCC(C#N)(c3ccc(F)cc3)CC2)CC[C@]1(C(=O)O)c1ccccc1 (some centres not stated) | – | – | 6.45 |
| CCOC(=O)c1ncn2c1CN(C)C(=O)c1c(I)cccc1-2 | – | – | 1.14 |
| CC(CC(C(N)=O)(c1ccccc1)c1ccccc1)N(C)C (configuration not stated) | – | – | -15.4 |
| Cc1ccc(N=CN(C)C=Nc2ccc(C)cc2C)c(C)c1 | – | inactive | – |
| CCCOC(=O)Cc1ccc(OCC(=O)N(CC)CC)c(OC)c1 | – | – | 3.44 |
| COP(=O)(OC)C(O)C(Cl)(Cl)Cl (configuration not stated) | – | inactive | – |
| CCCCCCCCC(=O)NCc1ccc(O)c(OC)c1 | – | – | -95.2 |
| Nc1ccccc1C(=O)OCC(O)CO (configuration not stated) | – | – | 0.114 |
| C=CCN1CC[C@]23CCCC[C@H]2[C@H]1Cc1ccc(O)cc13 | – | – | -4.82 |
| CC1=C2[C@H]3OC(=O)[C@@H](C)[C@@H]3CC[C@@]2(C)C=CC1=O | – | – | -22.1 |
| C[C@@H]1O[C@@H](O[C@@H]2C=C3CC[C@@H]4[C@H](CC[C@]5(C)[C@@H](c6ccc(=O)oc6)CC[C@]45O)[C@@]3(C)CC2)[C@H](O)[C@H](O)[C@H]1O | 10.5 nM (active) and 4.7 nM (active) | – | – |
| Clc1ccc(C(OCCN2CCCCC2)c2ccccc2)cc1 (configuration not stated) | 26.6 µM (active) | – | – |
| CC#C[C@]1(O)CC[C@H]2[C@@H]3C[C@H](C)C4=CC(=O)CC[C@]4(C)[C@H]3CC[C@@]21C | 23.7 µM (active) | – | – |
| CCCCCCCCCCCC[N+](C)(C)CCOc1ccccc1 | 1.33 µM (active) | – | – |
| C[N+]1(C)[C@@H]2CC[C@H]1CC(OC(=O)C(CO)c1ccccc1)C2 (some centres not stated) | – | – | 2.32 |
| CCCC[N+]1(C)[C@@H]2CC(OC(=O)[C@H](CO)c3ccccc3)C[C@H]1[C@@H]1O[C@@H]12 (some centres not stated) | inactive | – | – |

| Compound | Potency | outcome | activity change, negative = viability loss [%] |
| --- | --- | --- | --- |
| CC(C)(O)C(Cl)(Cl)Cl | – | – | 2.06 |
| NC(=O)OCCCc1ccccc1 | – | – | 0.366 |
| CC(C)[N+](C)(CCC(C(N)=O)(c1ccccc1)c1ccccc1)C(C)C | – | inactive | – |
| Cc1nnc2n1-c1sc(CCC(=O)N3CCOCC3)cc1C(c1ccccc1Cl)=NC2 | – | – | -4.7 |
| COC(=O)C1=CCCN(C)C1 | – | – | -8.13 |
| O=C(O)CCCCCCNC1c2ccccc2CCc2ccccc21 | – | – | 8.56 |
| CCC1(c2cccc(O)c2)CCCCN(C)C1 (configuration not stated) | – | – | -11.2 |
| C[C@]12Cc3nonc3C[C@@H]1CC[C@@H]1[C@@H]2CC[C@@]2(C)[C@H]1CC[C@]2(C)O | 21.1 µM (active) | – | – |
| O=C(O)Cc1ccccc1 | – | – | 0.568 |
| CCOC(=O)NC(C)(C)Cc1ccc(Cl)cc1 | – | – | 6.03 |
| O=C1CN2CCOC2(c2ccccc2Cl)c2cc(Cl)ccc2N1 (configuration not stated) | – | – | -18.3 |
| COP(=O)(OC)OC=C(Cl)Cl | – | inactive | – |
| COc1ccc(C(=O)N2CCCC2=O)cc1 | inactive | – | – |
| NC(=O)CN1CCCC1=O | – | inactive | – |
| CN(C)C(=O)Oc1cc(OC(=O)N(C)C)cc(C(O)CNC(C)(C)C)c1 (configuration not stated) | – | – | -5.4 |
| C[C@@H]1C[C@@H]([C@H](O)CC2CC(=O)NC(=O)C2)C(=O)[C@@H](C)C1 | 211 nM (active) and 296 nM (active) | – | – |
| O=C(O)c1nn(Cc2ccc(Cl)cc2Cl)c2ccccc12 | inactive | – | – |
| CC(C)C(Br)C(=O)NC(N)=O (configuration not stated) | – | – | -5.53 |

Assay: Primary qHTS for inhibitors of nuclear receptor binding SET domain protein 2 (NSD2) in an RCH-ACV wild type WT cells (2C) (AID 1645877)
Details: RCH-ACV (leukaemia line) NSD2 WT (2C) viability, CellTiter-Glo, 72 h; series mostly up to 44.9 µM; activity change, negative = cell killing: at the top concentration

| Compound | Potency | activity change, negative = cell killing [%] | outcome |
| --- | --- | --- | --- |
| CCOC(=O)c1cncn1C(C)c1ccccc1 (configuration not stated) | inactive | – | – |
| COc1ccc2c(C(=O)c3ccc(Cl)cc3)c(C)n(CC(=O)O)c2c1 | – | -13.7 | – |
| C[C@@H]1CN(C2CCC(C#N)(c3ccc(F)cc3)CC2)CC[C@]1(C(=O)O)c1ccccc1 (some centres not stated) | – | -7.29 | – |
| CCOC(=O)c1ncn2c1CN(C)C(=O)c1c(I)cccc1-2 | – | -0.314 | – |
| CC(CC(C(N)=O)(c1ccccc1)c1ccccc1)N(C)C (configuration not stated) | – | -4.85 | – |
| Cc1ccc(N=CN(C)C=Nc2ccc(C)cc2C)c(C)c1 | – | 8.39 | – |
| CCCOC(=O)Cc1ccc(OCC(=O)N(CC)CC)c(OC)c1 | – | -2.96 | – |
| COP(=O)(OC)C(O)C(Cl)(Cl)Cl (configuration not stated) | – | – | inactive |
| CCCCCCCCC(=O)NCc1ccc(O)c(OC)c1 | – | -95 | – |
| Nc1ccccc1C(=O)OCC(O)CO (configuration not stated) | – | -2.18 | – |
| C=CCN1CC[C@]23CCCC[C@H]2[C@H]1Cc1ccc(O)cc13 | – | -14.2 | – |
| CC1=C2[C@H]3OC(=O)[C@@H](C)[C@@H]3CC[C@@]2(C)C=CC1=O | – | -22.4 | – |
| C[C@@H]1O[C@@H](O[C@@H]2C=C3CC[C@@H]4[C@H](CC[C@]5(C)[C@@H](c6ccc(=O)oc6)CC[C@]45O)[C@@]3(C)CC2)[C@H](O)[C@H](O)[C@H]1O | 13.2 nM (active) and 7.5 nM (active) | – | – |
| Clc1ccc(C(OCCN2CCCCC2)c2ccccc2)cc1 (configuration not stated) | 26.6 µM (active) | – | – |
| CC#C[C@]1(O)CC[C@H]2[C@@H]3C[C@H](C)C4=CC(=O)CC[C@]4(C)[C@H]3CC[C@@]21C | 15 µM (active) | – | – |
| CCCCCCCCCCCC[N+](C)(C)CCOc1ccccc1 | 0.944 µM (active) | – | – |
| C[N+]1(C)[C@@H]2CC[C@H]1CC(OC(=O)C(CO)c1ccccc1)C2 (some centres not stated) | – | 0.649 | – |
| CCCC[N+]1(C)[C@@H]2CC(OC(=O)[C@H](CO)c3ccccc3)C[C@H]1[C@@H]1O[C@@H]12 (some centres not stated) | inactive | – | – |

| Compound | Potency | activity change, negative = cell killing [%] | outcome |
| --- | --- | --- | --- |
| CC(C)(O)C(Cl)(Cl)Cl | – | – | inactive |
| NC(=O)OCCCc1ccccc1 | – | – | inactive |
| CC(C)[N+](C)(CCC(C(N)=O)(c1ccccc1)c1ccccc1)C(C)C | – | – | inactive |
| Cc1nnc2n1-c1sc(CCC(=O)N3CCOCC3)cc1C(c1ccccc1Cl)=NC2 | – | -12.6 | – |
| COC(=O)C1=CCCN(C)C1 | – | 6.33 | – |
| O=C(O)CCCCCCNC1c2ccccc2CCc2ccccc21 | – | – | inactive |
| CCC1(c2cccc(O)c2)CCCCN(C)C1 (configuration not stated) | – | -18.4 | – |
| C[C@]12Cc3nonc3C[C@@H]1CC[C@@H]1[C@@H]2CC[C@@]2(C)[C@H]1CC[C@]2(C)O | 21.1 µM (active) | – | – |
| O=C(O)Cc1ccccc1 | – | -7.64 | – |
| CCOC(=O)NC(C)(C)Cc1ccc(Cl)cc1 | – | 3.78 | – |
| O=C1CN2CCOC2(c2ccccc2Cl)c2cc(Cl)ccc2N1 (configuration not stated) | – | -21.7 | – |
| COP(=O)(OC)OC=C(Cl)Cl | – | – | inactive |
| COc1ccc(C(=O)N2CCCC2=O)cc1 | inactive | – | – |
| NC(=O)CN1CCCC1=O | – | 5.1 | – |
| CN(C)C(=O)Oc1cc(OC(=O)N(C)C)cc(C(O)CNC(C)(C)C)c1 (configuration not stated) | – | -6.4 | – |
| C[C@@H]1C[C@@H]([C@H](O)CC2CC(=O)NC(=O)C2)C(=O)[C@@H](C)C1 | 188 nM (active) and 296 nM (active) | – | – |
| O=C(O)c1nn(Cc2ccc(Cl)cc2Cl)c2ccccc12 | inactive | – | – |
| CC(C)C(Br)C(=O)NC(N)=O (configuration not stated) | – | 3.13 | – |
